PubChem BioAssay (EPA / NIEHS)
Some structures have more than one record in an assay (separate samples or runs), and their calls can disagree. Activity calls are given as the source filed them. How the source made its calls: active means hit-call score of the fitted dose curve at least 0.9, where 1 is the maximum; inactive means score below 0.9.

Read-out: Matrix Metallopeptidase 1 (MMP1), MMP1 (gene 4312)
Experiment: BSK_BE3C_MMP1: BioMAP Diversity Plus: BE3C Assay for Matrix Metallopeptidase 1 (MMP1) Biomarker Activity (AID 2283024)
Details: primary human bronchial epithelial cells; actives raise or lower the signal
How it was run: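 ELISA measurement of MMP-1 after 24 h compound exposure of primary human bronchial epithelial cells. Changes in either direction fitted relative to DMSO; parallel SRB staining checked overt cytotoxicity.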

SMILES | outcome | AC50
O=[N+]([O-])c1ccccc1 | inactive | –
CCOP(=S)(S)OCC | inactive | –
CC(C)(C)OOC(C)(C)C | inactive | –
CC(C)Nc1ccc(Nc2ccccc2)cc1 | inactive | –
CC(C)(C)c1ccc(O)cc1 | inactive | –
CC(Cc1ccc(OCC(=O)O)cc1)NCC(O)c1csc(C(F)(F)F)n1 (configuration not stated) | inactive | –
COCCOCCO | inactive | –
ClC(Cl)c1ccccc1 | inactive | –
COP(=O)(CCC(=O)NCO)OC | inactive | –
Nc1ccc(Cl)cc1 | inactive | –
C=CC(=O)OCC(F)(F)C(F)F | inactive | –
COP(=O)(O)OC | inactive | –
CCCCN(CCCC)SN(C)C(=O)Oc1cccc2c1OC(C)(C)C2 | inactive | –
CCOS(=O)(=O)OCC | inactive | –
O=c1ssc(Cl)c1Cl | – | 9.81 µM (active)
c1ccc(OP(Oc2ccccc2)Oc2ccccc2)cc1 | inactive | –

Read-out: not listed separately
Experiment: BSK_3C_Vis: BioMAP Diversity Plus: 3C Assay for Morphology Visualization (AID 2283025);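 further: fitted both ways so gain or loss versus DMSO counts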;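 on AC50: light microscopy image of cell morphology used as background control; cells imaged 24 h after dosing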
Details: primary human endothelial cells (HUVEC)
How it was run: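 Light-microscopy visualization of HUVEC cultures at 24 h post-treatment, with DMSO as baseline for bidirectional fitting.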

SMILES | outcome | AC50
O=[N+]([O-])c1ccccc1 | inactive | –
CCOP(=S)(S)OCC | inactive | –
CC(C)(C)OOC(C)(C)C | inactive | –
CC(C)Nc1ccc(Nc2ccccc2)cc1 | – | 9.94 µM (active)
CC(C)(C)c1ccc(O)cc1 | inactive | –
CC(Cc1ccc(OCC(=O)O)cc1)NCC(O)c1csc(C(F)(F)F)n1 (configuration not stated) | inactive | –
COCCOCCO | inactive | –
ClC(Cl)c1ccccc1 | inactive | –
Nc1ccc(Cl)cc1 | inactive | –
COP(=O)(O)OC | inactive | –
CCCCN(CCCC)SN(C)C(=O)Oc1cccc2c1OC(C)(C)C2 | – | 37.5 µM (active)
CCOS(=O)(=O)OCC | inactive | –
O=c1ssc(Cl)c1Cl | – | 4.24 µM (active)
c1ccc(OP(Oc2ccccc2)Oc2ccccc2)cc1 | inactive | –

Read-out: Pselectin, SELP (gene 6403)
Experiment: BSK_4H_Pselectin: BioMAP Diversity Plus: 4H Assay for Pselectin Biomarker Activity (AID 2283026)
Details: primary human endothelial cells (HUVEC); actives raise or lower the signal
How it was run: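 ELISA of surface P-selectin on HUVEC, 24 h after dosing, with parallel SRB staining (0.1% after 10% TCA fixation, 560 nm) for overt cytotoxicity. Activity fitted in both directions relative to DMSO.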

SMILES | outcome | AC50
O=[N+]([O-])c1ccccc1 | inactive | –
CCOP(=S)(S)OCC | inactive | –
CC(C)(C)OOC(C)(C)C | inactive | –
CC(C)Nc1ccc(Nc2ccccc2)cc1 | – | 7.42 µM (active)
CC(C)(C)c1ccc(O)cc1 | inactive | –
CC(Cc1ccc(OCC(=O)O)cc1)NCC(O)c1csc(C(F)(F)F)n1 (configuration not stated) | inactive | –
COCCOCCO | inactive | –
ClC(Cl)c1ccccc1 | inactive | –
COP(=O)(CCC(=O)NCO)OC | inactive | –
Nc1ccc(Cl)cc1 | inactive | –
C=CC(=O)OCC(F)(F)C(F)F | inactive | 19.2 µM (active)
COP(=O)(O)OC | inactive | –
CCCCN(CCCC)SN(C)C(=O)Oc1cccc2c1OC(C)(C)C2 | – | 20.2 µM (active)
CCOS(=O)(=O)OCC | inactive | –
O=c1ssc(Cl)c1Cl | – | 4.74 µM (active)
c1ccc(OP(Oc2ccccc2)Oc2ccccc2)cc1 | inactive | –
